In the supplement of paper PMC11732987, “Enantioselective OTUD7B fragment discovery through chemoproteomics screening and high-throughput optimisation” (Communications Chemistry, 2025):
Values without a mark were called inactive.

What was measured:
Assay in all cases: log2 ratio of Biotin-Ahx-Ub-VS probe labelling (fragment/DMSO); higher = less target engagement (more negative = stronger competition), active = hit call of the paper (q ≤ 0.05, log2 ratio ≤ -1)
Conditions in all cases: compound concentration: 200 uM; treatment time: 3 h
OTUD6B = molecular target: T1, OTUD6B (UniProt Q8N6M0)
T1 sequence (whole entry): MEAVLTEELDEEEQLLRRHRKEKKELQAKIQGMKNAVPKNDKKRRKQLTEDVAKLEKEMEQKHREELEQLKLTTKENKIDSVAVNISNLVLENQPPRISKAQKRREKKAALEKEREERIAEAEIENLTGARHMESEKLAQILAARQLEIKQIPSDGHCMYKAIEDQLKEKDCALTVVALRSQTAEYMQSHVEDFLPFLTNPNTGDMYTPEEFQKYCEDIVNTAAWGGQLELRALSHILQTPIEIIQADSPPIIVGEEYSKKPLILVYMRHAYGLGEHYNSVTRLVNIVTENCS
Summary of the method: (§1)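 Lysate from HEK293T cells, 495 µg per sample in Tris/CHAPS/IGEPAL buffer with protease inhibitors, was treated for 3 h in triplicate with fragment at 200 µM or vehicle. Biotin-Ahx-Ub-VS was next added at 0.5 µM final for 1 h. The labelled DUBs were enriched with NeutrAvidin, digested with LysC and trypsin, and run by diaPASEF LC-MS/MS, with values given as average log2 fragment/vehicle ratios by unpaired t-test on global-median-normalised Spectronaut quantities of proteins with ≥2 unique peptides.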

OTUD7B = molecular target: T2, OTUD7B (UniProt Q6GQQ9)
T2 sequence (whole entry): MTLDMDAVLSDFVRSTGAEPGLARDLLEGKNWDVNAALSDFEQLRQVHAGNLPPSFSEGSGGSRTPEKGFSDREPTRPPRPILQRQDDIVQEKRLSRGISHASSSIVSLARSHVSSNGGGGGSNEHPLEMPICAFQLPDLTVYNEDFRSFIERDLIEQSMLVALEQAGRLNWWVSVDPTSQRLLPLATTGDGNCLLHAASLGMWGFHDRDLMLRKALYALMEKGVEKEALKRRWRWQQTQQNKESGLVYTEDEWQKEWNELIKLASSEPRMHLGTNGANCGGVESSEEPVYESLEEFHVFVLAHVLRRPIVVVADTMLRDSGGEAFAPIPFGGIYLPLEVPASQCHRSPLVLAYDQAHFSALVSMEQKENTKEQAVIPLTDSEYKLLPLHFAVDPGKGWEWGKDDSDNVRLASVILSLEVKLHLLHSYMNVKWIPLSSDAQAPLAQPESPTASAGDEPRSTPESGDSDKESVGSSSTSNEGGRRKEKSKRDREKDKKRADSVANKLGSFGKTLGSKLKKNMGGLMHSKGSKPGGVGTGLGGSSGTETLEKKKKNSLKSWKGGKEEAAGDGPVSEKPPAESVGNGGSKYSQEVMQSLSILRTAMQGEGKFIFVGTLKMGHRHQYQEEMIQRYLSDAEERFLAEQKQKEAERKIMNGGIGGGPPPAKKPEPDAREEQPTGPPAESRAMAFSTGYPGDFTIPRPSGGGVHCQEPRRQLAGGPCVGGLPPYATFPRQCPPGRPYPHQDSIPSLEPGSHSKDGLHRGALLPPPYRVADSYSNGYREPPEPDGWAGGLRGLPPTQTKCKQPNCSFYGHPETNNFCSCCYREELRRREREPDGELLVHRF
Summary of the method: as §1

PRPF8 = PRPF8 (UniProt Q6P2Q9)
Summary of the method: as §1

PSMD7 = molecular target: T3, PSMD7 (UniProt P51665)
T3 sequence (whole entry): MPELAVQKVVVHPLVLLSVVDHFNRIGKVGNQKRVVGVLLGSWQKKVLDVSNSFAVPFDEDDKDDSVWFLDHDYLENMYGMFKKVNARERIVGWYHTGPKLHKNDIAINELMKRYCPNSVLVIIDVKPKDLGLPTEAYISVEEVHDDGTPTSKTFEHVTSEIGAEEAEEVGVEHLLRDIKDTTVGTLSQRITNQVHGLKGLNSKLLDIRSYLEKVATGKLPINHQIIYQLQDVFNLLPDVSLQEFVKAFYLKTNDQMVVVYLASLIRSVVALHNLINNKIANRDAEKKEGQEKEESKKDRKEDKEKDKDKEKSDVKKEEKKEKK
Summary of the method: as §1

UCHL1 = UCHL1 (UniProt P09936)
Sequence of UCHL1 (P09936 whole entry, looked up): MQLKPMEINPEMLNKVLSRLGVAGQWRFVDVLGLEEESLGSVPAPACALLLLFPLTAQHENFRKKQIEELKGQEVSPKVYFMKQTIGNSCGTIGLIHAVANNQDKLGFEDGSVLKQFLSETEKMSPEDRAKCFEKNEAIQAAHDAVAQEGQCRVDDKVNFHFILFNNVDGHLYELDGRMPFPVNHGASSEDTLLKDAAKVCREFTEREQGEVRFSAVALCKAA
Summary of the method: as §1

UCHL3 = molecular target: T4, UCHL3 (UniProt P15374)
T4 sequence (whole entry): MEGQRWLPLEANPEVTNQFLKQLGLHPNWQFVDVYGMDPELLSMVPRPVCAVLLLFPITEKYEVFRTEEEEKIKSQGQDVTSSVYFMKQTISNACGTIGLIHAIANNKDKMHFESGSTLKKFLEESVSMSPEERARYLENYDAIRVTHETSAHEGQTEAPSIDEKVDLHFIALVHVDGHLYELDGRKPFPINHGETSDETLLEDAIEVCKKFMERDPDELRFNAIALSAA
Summary of the method: as §1

UCHL5 = molecular target: T5, UCHL5 (UniProt Q9Y5K5)
T5 sequence (whole entry): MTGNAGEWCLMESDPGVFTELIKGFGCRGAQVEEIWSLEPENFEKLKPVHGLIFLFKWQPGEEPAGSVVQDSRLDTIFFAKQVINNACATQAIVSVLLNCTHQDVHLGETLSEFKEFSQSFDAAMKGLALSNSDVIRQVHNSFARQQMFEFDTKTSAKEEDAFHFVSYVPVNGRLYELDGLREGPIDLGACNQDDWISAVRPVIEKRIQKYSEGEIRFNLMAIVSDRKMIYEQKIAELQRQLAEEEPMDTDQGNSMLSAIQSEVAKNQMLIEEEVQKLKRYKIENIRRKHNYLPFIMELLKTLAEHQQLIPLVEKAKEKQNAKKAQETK
Summary of the method: as §1

USP10 = USP10 (UniProt Q14694)
Sequence of USP10 (Q14694 whole entry): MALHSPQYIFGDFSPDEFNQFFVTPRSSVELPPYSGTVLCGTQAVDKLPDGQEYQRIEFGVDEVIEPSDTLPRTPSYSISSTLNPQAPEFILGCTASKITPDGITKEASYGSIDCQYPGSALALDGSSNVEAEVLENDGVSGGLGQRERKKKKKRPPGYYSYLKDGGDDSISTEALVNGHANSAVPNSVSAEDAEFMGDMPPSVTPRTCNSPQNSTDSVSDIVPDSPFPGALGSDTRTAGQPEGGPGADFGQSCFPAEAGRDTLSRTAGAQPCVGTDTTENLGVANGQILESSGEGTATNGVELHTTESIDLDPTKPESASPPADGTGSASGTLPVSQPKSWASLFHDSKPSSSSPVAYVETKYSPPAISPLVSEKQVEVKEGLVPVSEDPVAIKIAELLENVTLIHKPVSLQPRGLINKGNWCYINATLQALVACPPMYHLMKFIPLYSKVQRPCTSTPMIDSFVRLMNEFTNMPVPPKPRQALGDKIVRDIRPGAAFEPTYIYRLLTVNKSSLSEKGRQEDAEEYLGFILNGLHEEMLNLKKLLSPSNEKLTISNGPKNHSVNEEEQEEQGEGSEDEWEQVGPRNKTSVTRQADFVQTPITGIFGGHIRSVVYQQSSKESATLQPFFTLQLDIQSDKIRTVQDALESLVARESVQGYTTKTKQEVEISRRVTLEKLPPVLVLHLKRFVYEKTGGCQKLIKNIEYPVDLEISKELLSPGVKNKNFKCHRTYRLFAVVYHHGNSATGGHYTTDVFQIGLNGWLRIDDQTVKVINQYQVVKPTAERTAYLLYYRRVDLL
Summary of the method: as §1

USP15 = molecular target: T6, USP15 (UniProt Q9Y4E8)
T6 sequence (whole entry): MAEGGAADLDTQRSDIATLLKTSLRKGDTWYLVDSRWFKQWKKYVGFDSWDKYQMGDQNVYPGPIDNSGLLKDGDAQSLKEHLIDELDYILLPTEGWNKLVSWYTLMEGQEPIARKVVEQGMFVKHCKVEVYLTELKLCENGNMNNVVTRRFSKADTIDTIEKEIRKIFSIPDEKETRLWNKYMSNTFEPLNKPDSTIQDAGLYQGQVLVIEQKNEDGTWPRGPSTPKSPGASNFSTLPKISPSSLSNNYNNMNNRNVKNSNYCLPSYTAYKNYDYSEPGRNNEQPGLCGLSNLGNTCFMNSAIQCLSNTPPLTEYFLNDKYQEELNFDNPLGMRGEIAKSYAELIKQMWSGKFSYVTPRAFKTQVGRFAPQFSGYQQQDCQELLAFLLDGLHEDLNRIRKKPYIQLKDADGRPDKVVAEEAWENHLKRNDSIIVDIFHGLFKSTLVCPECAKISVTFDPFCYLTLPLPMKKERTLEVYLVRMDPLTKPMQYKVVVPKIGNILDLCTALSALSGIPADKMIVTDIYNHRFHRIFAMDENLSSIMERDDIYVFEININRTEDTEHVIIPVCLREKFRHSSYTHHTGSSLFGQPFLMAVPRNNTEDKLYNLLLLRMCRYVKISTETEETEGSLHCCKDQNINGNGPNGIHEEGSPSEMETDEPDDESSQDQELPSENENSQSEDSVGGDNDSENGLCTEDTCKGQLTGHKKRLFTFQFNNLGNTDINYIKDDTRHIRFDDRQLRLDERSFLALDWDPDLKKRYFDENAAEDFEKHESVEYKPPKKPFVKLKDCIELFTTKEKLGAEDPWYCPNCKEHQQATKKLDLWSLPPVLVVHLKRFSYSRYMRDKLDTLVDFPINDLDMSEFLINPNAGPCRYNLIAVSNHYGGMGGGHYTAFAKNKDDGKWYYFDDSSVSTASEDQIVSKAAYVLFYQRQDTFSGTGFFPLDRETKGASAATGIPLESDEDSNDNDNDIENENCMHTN
Summary of the method: as §1

USP16 = USP16 (UniProt Q9Y5T5)
Sequence of USP16 (Q9Y5T5 whole entry, looked up): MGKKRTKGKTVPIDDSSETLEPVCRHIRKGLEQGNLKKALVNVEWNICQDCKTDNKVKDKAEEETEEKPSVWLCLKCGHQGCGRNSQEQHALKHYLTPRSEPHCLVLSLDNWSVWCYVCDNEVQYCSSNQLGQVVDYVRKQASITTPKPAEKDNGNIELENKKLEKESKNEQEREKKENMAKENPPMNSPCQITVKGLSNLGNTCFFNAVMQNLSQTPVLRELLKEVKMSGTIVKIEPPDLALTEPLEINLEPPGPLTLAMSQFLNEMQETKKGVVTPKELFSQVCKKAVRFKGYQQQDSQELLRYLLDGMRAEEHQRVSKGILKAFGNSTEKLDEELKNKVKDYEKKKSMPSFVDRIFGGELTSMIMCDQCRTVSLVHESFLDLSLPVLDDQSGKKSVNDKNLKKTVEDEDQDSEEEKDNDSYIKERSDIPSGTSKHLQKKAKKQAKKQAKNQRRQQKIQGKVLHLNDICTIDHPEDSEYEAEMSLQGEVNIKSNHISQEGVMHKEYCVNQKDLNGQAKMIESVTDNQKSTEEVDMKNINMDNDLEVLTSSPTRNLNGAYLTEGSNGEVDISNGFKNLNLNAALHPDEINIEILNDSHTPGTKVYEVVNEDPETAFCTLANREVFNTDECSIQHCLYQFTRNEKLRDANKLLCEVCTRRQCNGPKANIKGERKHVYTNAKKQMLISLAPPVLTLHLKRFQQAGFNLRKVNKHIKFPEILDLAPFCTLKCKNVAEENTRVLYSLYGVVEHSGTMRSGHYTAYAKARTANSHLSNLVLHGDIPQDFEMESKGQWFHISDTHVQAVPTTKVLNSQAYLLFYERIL
Summary of the method: as §1

Cc1conc1C1CN(C(=O)CCl)C1
log2 ratio of Biotin-Ahx-Ub-VS probe labelling (OTUD6B): -0.688
log2 ratio of Biotin-Ahx-Ub-VS probe labelling (OTUD7B): -1.6 (active)
log2 ratio of Biotin-Ahx-Ub-VS probe labelling (PRPF8): -0.125
log2 ratio of Biotin-Ahx-Ub-VS probe labelling (PSMD7): -0.499
log2 ratio of Biotin-Ahx-Ub-VS probe labelling (UCHL1): -2.04 (active)
log2 ratio of Biotin-Ahx-Ub-VS probe labelling (UCHL3): -0.637
log2 ratio of Biotin-Ahx-Ub-VS probe labelling (UCHL5): -0.912
log2 ratio of Biotin-Ahx-Ub-VS probe labelling (USP10): -0.254
log2 ratio of Biotin-Ahx-Ub-VS probe labelling (USP15): -1.15 (active)
log2 ratio of Biotin-Ahx-Ub-VS probe labelling (USP16): -0.0913
